This is an account of results in PubChem BioAssay (NCATS).

Results filed as inconclusive are left out. Unmarked numbers belong to inactive results. Activity calls are given as the source filed them. Calls follow the shape of the dose curve; as a rule, active = well fitted inhibition curve with a large enough effect; inconclusive = small, poorly fitted or top-dose-only effect; inactive = flat fitted curve, though single readings scatter.

The subject of the test is Zika virus NS2B-NS3 protease. Kind of test: Primary screen GU AMC qHTS for Zika virus inhibitors (AID 1347154).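 Also: 0% = no-inhibitor control and -100% = no-enzyme control; nearly all actives have a fitted effect of over 70% in size.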 To be noted: Zika NS2B-NS3 unlinked protease, AMC fluorogenic substrate; series mostly up to 54.1 µM; activity change, negative = inhibition: at the top concentration. In a few lines:
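Fluorogenic AMC-substrate cleavage by noncovalent NS2B-NS3 protease complex (25 nM, pH 8.0 Tris buffer with Tween 20) followed for 15 minutes at room temperature (~20% conversion). Percent inhibition from ex340/em450 signal change, fitted by 4-parameter Hill equation.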
For orientation: qHTS replaces the single test concentration by a dilution series.
Regarding `O=c1ccn([C@@H]2O[C@H](COP(=O)(O)O)[C@@H](O)[C@H]2O)c(=O)[nH]1`, the “activity change, negative = inhibition” value was 13.3%. As for `CCCCCCCCCCCCCCCCOCC(CO)OC(C)=O` (stereo not given), the activity change, negative = inhibition is 15.1% [at 6.83 µM].

Take `CS(=O)(=O)Nc1c(O)ccc2c1CCCC2C1=NCCN1` (stereo not given): the “activity change, negative = inhibition” value was 7.62%. For `CCCCC[C@H](O)/C=C/[C@@H]1[C@H]2C/C(=C/CCCC(=O)O)C[C@H]2C[C@H]1O`, the “activity change, negative = inhibition” value is -0.0161%. In the case of `Cn1cnnc1Sc1c([N+](=O)[O-])ncn1C`, the “activity change, negative = inhibition” value was -2.98%. `CC(Sc1nc2ccccc2[nH]1)C(=O)NN=Cc1cc(Br)ccc1O` (stereo not given): the activity change, negative = inhibition was 1.61% [at 6.83 µM].

`Cc1nn(C)c2nc(NNC(=O)Nc3cc(Cl)nc(Cl)c3)cc(C(C)C)c12`: the “activity change, negative = inhibition” value was 1.41%.

Consider `Nc1ncnc2c1ncn2[C@@H]1O[C@H](COP(=O)(O)OP(=O)(O)CP(=O)(O)O)[C@@H](O)[C@H]1O`, for which the “activity change, negative = inhibition” value is 0.833%. As for `COc1ccccc1N1CCN(CC2CN3C(=O)N(C)c4ccccc4C3=N2)CC1` (stereo not given), the “activity change, negative = inhibition” value is 12.6%. As for `CN(CCc1ccc(Cl)c(Cl)c1)CC(O)COc1ccc(NS(C)(=O)=O)cc1` (stereo not given), the “activity change, negative = inhibition” value is 8.93%. Take `O=C(O)CCC/C=C\C[C@@H]1C(/C=C/[C@@H](O)COc2cccc(C(F)(F)F)c2)[C@@H](O)C[C@@H]1O` (stereo not given in full): the activity change, negative = inhibition was 0.372% [at 6.83 µM]. Take `Cc1nc2c(c(=O)[nH]1)CSCC2`: the “activity change, negative = inhibition” value was 4.07%. The same measure, in the same setting: for `CC(N)(C(=O)O)c1ccc(-c2nn[nH]n2)cc1` (stereo not given) the value was -10.5%; for `Cc1c(C(=O)N(C)C2CCCCC2)sc2nc3ccc(N)cc3n12`, 7.6%; for `Cc1ccccc1N1CCN(S(=O)(=O)CC23CCC(CC2NC(=O)C(N)CCS(C)(=O)=O)C3(C)C)CC1` (stereo not given), 6.65%. Turning to `CC(C)CC(NC(=O)NC(CCC(=O)O)C(=O)O)C(=O)O` (stereo not given), the “activity change, negative = inhibition” value is -3.77%. For the molecule `C=CC1CN2CCC1C[C@H]2C(O)c1ccnc2ccc(OC)cc12` (stereo not given in full), the Potency result is “inactive”. As for `CCCCn1c(=O)c2[nH]c(C34CC5CC(CC3C5)C4)nc2n(CCCO)c1=O`, the “activity change, negative = inhibition” value was 2.49%. On to `CC(C)=CCC/C(C)=C/CC/C(C)=C/CC[C@]1(C)CCc2c(C)c(O)c(C)c(C)c2O1`, for which the activity change, negative = inhibition is 0.636% [at 6.83 µM]. `O=C(NCCCN1CCCCCC1)C(c1ccccc1)C1CCCCC1` (stereo not given): the “activity change, negative = inhibition” value was 2.33%. With `Cc1cc2nc3c(=O)[nH]c(=O)nc-3n(C)c2cc1C=O`, the “activity change, negative = inhibition” value is -4.72%. Take `CC[C@@H](C)[C@H](NS(=O)(=O)c1cccc2ccccc12)C(=O)N[C@H](C=O)Cc1c[nH]c2ccccc12`: the “activity change, negative = inhibition” value was 14.2%. The same measure, in the same setting: next, `O=C(C1CCCCC1)N(CCN1CCN(c2ccccc2CO)CC1)c1ccccn1`: 6.58%. In the case of `CC(C)c1cc(/C=C(\C#N)C(=O)NCCCc2ccccc2)cc(C(C)C)c1O`, the “activity change, negative = inhibition” value is -5.19%. As to `C[C@H](CCC(=O)NCC(=O)O)C1CC[C@H]2C3CC[C@@H]4C[C@H](O)CC[C@]4(C)C3C[C@H](O)[C@]12C` (stereo not given in full), the “activity change, negative = inhibition” value was 8.14%. On the same count and under the same terms, for `CC12CCC3C(CCC4CC(O)CCC43C)C1CC=C2c1ccccc1` (stereo not given) the value was 10.4%.

For `NCCNC(=O)Cc1ccc(NC(=O)Cc2ccc(Nc3ncnc4c3ncn4[C@@H]3O[C@H](CO)[C@@H](O)[C@H]3O)cc2)cc1`, the “activity change, negative = inhibition” value was -3.42%. As to `Nc1ncnc2c1ncn2C1C[C@H](O)[C@@H](CO)O1` (stereo not given in full), the “activity change, negative = inhibition” value was 0.137%.

Take `COc1cccc(OC)c1-c1cc(C(=O)NC2(C(=O)O)C3CC4CC(C3)CC2C4)nn1-c1ccc(C(=O)N(C)CCCN(C)C)cc1C(C)C` (stereo not given): the “activity change, negative = inhibition” value is 3.42%. In the case of `Nc1ncnc2c1cnn2-c1ccccc1`, the “activity change, negative = inhibition” value is -8.49%.

Consider `CCCCCCCCCCCCCCCCOCC(COP(=O)([O-])OCC[N+](C)(C)C)OC` (stereo not given), for which the activity change, negative = inhibition is 5.04% [at 6.83 µM]. On the same count and under the same terms, for `CC[N+]1(C)C2CCC1CC(OC(=O)[C@H]1CCC(C(=O)OC3CC4CCC(C3)[N+]4(C)CC)(c3ccccc3)c3ccccc31)C2` (stereo not given in full) the value was -2.32%; for `O=C(NCCCCN1CCN(c2cccc(Cl)c2Cl)CC1)c1ccc2c(c1)Cc1ccccc1-2`, 12.3%. On the same count and under the same terms, next, `O=c1[nH]cnc2c1ncn2C1O[C@H](CO)[C@@H](O)[C@H]1O` (stereo not given in full): 9.34%; `C[C@H](N)CCP(=O)(O)O`: 8.2%. On the same count and under the same terms, next, `CCCCC/C=C\C\C=C/C=C/C=C/[C@@H](SC[C@H](N)C(=O)NCC(=O)O)[C@@H](O)CCCC(=O)O`: 13.3% [at 0.59 µM]. As for `CCCCCCCCCCCCCC(=O)N[C@@H](C)[C@H](O)c1ccccc1`, the activity change, negative = inhibition is 10.8% [at 6.83 µM].

As to `CCCCC/C=C\C=C\[C@H](O)CCCCCCCC(=O)O`, the activity change, negative = inhibition is 19.3% [at 0.59 µM].

For `O=C(O)c1cc(Oc2ccc([N+](=O)[O-])cc2)cc(Oc2ccc([N+](=O)[O-])cc2)c1`, the “activity change, negative = inhibition” value was -9.35%. As to `C[C@H](CCC(=O)NCC(=O)O)C1CC[C@H]2[C@H]3C(C[C@H](O)[C@]12C)[C@@]1(C)CC[C@@H](O)C[C@H]1C[C@H]3O` (stereo not given in full), the “activity change, negative = inhibition” value is 7.09%.
